From PubChem BioAssay AID590 (National Center for Advancing Translational Sciences (NCATS), 2007)
Among all 59,000 compounds or so, about 6,500 (11%) were called active. About 15% were inconclusive and are not listed. Cut-off read from the data, not from the text of the source: active = max dye-equivalent concentration above about 10 nM; inconclusive = mostly about 1.1 nM to 9.6 nM; inactive = weaker than that. The sample as a whole holds a higher share of actives than the screen did.

Assay: qHTS Assay for Spectroscopic Profiling in A350 Spectral Region
Conditions: Compound autofluorescence, 340/450 nm, Alexa 350 dye-equivalents; stronger effect = higher value

Max dye-equivalent concentration, active:
CN1CCc2c(sc3c2c(NCc2ccco2)nc2nnnn23)C1 530 nM
CCCCc1cc(=O)oc2cc(C)cc(OCc3nn[nH]n3)c12 77 nM
COc1cc(C2C(C#N)=C(C)NC3=C2C(=O)CC(C)(C)C3)ccc1O (centres undefined) 17 nM
CN1CCN(S(=O)(=O)c2ccc3[nH]cc(C(=O)O)c(=O)c3c2)CC1 12 nM
CCOc1ccccc1C1C(C(=O)OC)=CN(C)C=C1C(=O)OC 13000 nM
Cc1nc(Nc2ccc3c(c2)OCCO3)c2nnn(Cc3ccccc3Cl)c2n1 980 nM
Cc1cc(N2CCCCC2)nc2ccc(Cc3ccc4nc(N5CCCCC5)cc(C)c4c3)cc12 43 nM
O=c1c(-c2ccc(F)cc2)nc2cnc(N3CCNCC3)nc2n1Cc1cccs1 16 nM
CCN1C(=O)/C(=C2\SC(N3CCCCC3)=NC2=O)c2ccccc21 17 nM
CCCn1nnc2sc3c(c2c1=O)CCC(C)C3 (centres undefined) 32 nM
CSc1ccc(-c2c(C#N)c(N)nc3c2c(C)nn3-c2ccccc2)cc1 360 nM

Max dye-equivalent concentration, inactive:
C=CCn1c(C)cc(C(=O)CN2C(=O)c3ccccc3C2=O)c1C
O=C(Nc1ccc(S(=O)(=O)N2CCCCC2)cc1)c1cnccn1
Cc1noc(C)c1COC(=O)Cn1c(C)nc2ccccc21
C[C@]1(O)CC[C@H]2[C@H]3CC=C4N5CCN=C5CC[C@@]4(C)[C@H]3CC[C@@]21C
COc1ccc2[nH]cc(CCNc3ncnc4ccc(-c5ccccc5CN(C)C)cc34)c2c1
CCCCCN(C(=O)NC(=O)Nc1ccccc1C)S(C)(=O)=O
CCOC(=O)Cn1c2c(c(-c3ccccc3OC)cc1=O)CCCC2
O=C(/C=N/O)Nc1ccccc1
CCOc1ccc(N=C2SC(C(=O)O)CC(=O)N2C)cc1 (centres undefined)
COc1ccc(-c2csc(N3CCN(Cc4ccc5c(c4)OCO5)CC3)n2)cc1
COc1ccc(C2OC(=O)CC2C(=O)NC(C)C)cc1 (centres undefined)
O=S(=O)(Nc1ccccc1N1CCOCC1)c1ccc(Cl)s1
O=C1[C@@H]2C(Cc3ccc(O)cc3)NC3(C(=O)Nc4ccc(F)cc43)[C@@H]2C(=O)N1c1ccc(F)cc1 (some centres undefined)
O=C1CC(c2ccccc2)C(=O)N1c1cccc(O)c1 (centres undefined)
O=C(c1ccc2c(c1)N(Cc1ccc(F)cc1)C(=O)CS2)N1CCOCC1
CC(=O)N(CN1C(=O)C2CC=CCC2C1=O)c1cccc(Cl)c1 (centres undefined)
Cc1ccc(N2CCN(S(=O)(=O)N(C)C)CC2)cc1Cl
CC(C)C(c1nnnn1Cc1ccccc1)N1CCC(C(N)=O)CC1 (centres undefined)
Cc1nc2nc(COc3ccccc3)[nH]n2c(=O)c1Cc1ccccc1
Cc1cc(Cl)ccc1N1C(=O)CC(SCCC(=O)O)C1=O (centres undefined)
COc1ccc(S(=O)(=O)N2CCCC(C(=O)N3CCN(C)CC3)C2)cc1C (centres undefined)
CCS(=O)(=O)N1CCCC(C(=O)NCCCN(C)Cc2ccccc2)C1 (centres undefined)
c1ccc(-c2nnc3n2NC(c2ccc4c(c2)OCO4)S3)cc1 (centres undefined)
Cc1ccccc1N1C(=O)C2ON(c3ccccc3)C(c3ccncc3)C2C1=O (centres undefined)
CCCc1nc2c3cnn(-c4cccc(Cl)c4)c3ncn2n1
FC(F)(F)c1ccccc1-c1nc(-n2ccnc2)c2ccccc2n1
O=C(CN1C(=O)CCS(=O)(=O)c2ccccc21)NCc1ccc(F)cc1
CCCn1c(=O)c2[nH]c(-c3ccc(OCC(=O)NCCN)cc3)nc2n(CCC)c1=O
CC(C)C(C(=O)NC1CCCCC1)N(CC1CCCO1)C(=O)CNS(=O)(=O)c1ccc(F)cc1 (centres undefined)
COCCCNC(=O)Cn1cc(C(=O)C2CC2)c2ccccc21
COc1ccc(CNC(=O)C2CCN(S(=O)(=O)N3CCOCC3)CC2)cc1
Cc1ccc(C(=O)NCC(=O)O)cc1S(=O)(=O)N1CCCCC1
O=C(COc1ccc2oc3c(c2c1)CCCC3)Nc1ccccn1
CCOC(=O)c1sc(NC(=O)CSc2nnc(-c3ccco3)o2)c(C(=O)OCC)c1C
Cc1ccc2c(C(=O)CN3CCCC3)c(C)[nH]c2c1
COc1ccc(OC)c(S(=O)(=O)N(C)CC(=O)N2CCN(c3ccccc3)CC2)c1
CC1(C)C/C(=C(/C#N)C(N)=O)CCO1
COc1ccc(-n2c(C)cc(C(=O)CSc3nnc(-c4cccs4)o3)c2C)cc1
CCCCC(=O)Nc1cc(C)c2c(=O)oc3ccccc3c2n1
Cc1ccc(C(c2nnnn2C(C)(C)C)N2CCc3ccccc3C2)cc1 (centres undefined)
Cc1nc(SCC(=O)Nc2cc(C)on2)c2c(C)c(C)sc2n1
COC(=O)C1=C(N)Oc2cc(C)oc(=O)c2C1c1cccnc1 (centres undefined)
Cc1csc(NC(=O)C2CCCN2C(=O)OCC(C)C)n1 (centres undefined)
